# Assay results reported in ChEMBL document CHEMBL3988442, “University of Dundee, Small-Polar-MMV Screening Library” (2021).
# The whole screen tested about 48,000 compounds, of which about 13,000 (27%) showed an effect of 50% or more. Some of the results follow.
# Tested on: Wolbachia pipientis
# Assay: Anti-Wolbachia Cell-Based Screen
# Format: functional
# Set-up: scale not given: in the data most compounds retested in dose-response had high values
# Conditions: 5 µM
row,Structure (SMILES),Percent Effect
1,CC(C)N1CCC(Cc2cc(-c3ccccc3C(=O)O)ncn2)CC1,-18.63%
2,CC(Cn1cncn1)NC(=O)c1cn(Cc2ccccc2F)nn1 (centres undefined),8.945%
3,CN(C)C(=O)c1ccc(OC2CCOCC2)cc1,14.67%
4,CCOc1ccc(C(=O)CCC(=O)NCc2cncn2CC)cc1C,-8.028%
5,COc1ccc(Cl)cc1NC(=O)CCC1CCCN(Cc2ncon2)C1 (centres undefined),23.91%
6,CCN(C1CCN(C(=O)c2cccc(Cl)c2)CC1)S(C)(=O)=O,6.766%
7,Cn1c(CN2CCN(CC3CCCO3)CC2)nc2ccccc21 (centres undefined),-23.45%
8,CC(=O)N1N=C(c2ccccc2)OC1C(=O)NCC(=O)OC(C)(C)C (centres undefined),126.7%
9,CCNC(=O)C1(Cc2ccc(-c3ccccc3)cc2)CCCNC1 (centres undefined),160.5%
10,CC(C)(C)C(=O)N1CCN(CCOc2cccc(C#N)c2)CC1,23.12%
11,CN(C)C(=O)N1C[C@@H]2COC[C@]2(c2nnc(C3CC3)o2)C1,1.303%
12,CCCc1cc(C(=O)N(C)Cc2cccc3ncccc23)n(C)n1,20.91%
13,CN(c1ccc2ccccc2c1)S(=O)(=O)c1cc(C(=O)O)cs1,28.59%
14,CCCOc1ccccc1CN[C@@H]1CCC[C@H]1Cc1cc(C)no1.O=C(O)CC(O)(CC(=O)O)C(=O)O,112%
15,CCc1ocnc1C(=O)N1CCC(n2cc(-c3ccsc3)nn2)CC1,-3.384%
16,COCCO[C@@H]1C[C@H]2CN(C(=O)c3cnccn3)CCN2C1,-15.94%
17,CC(C)c1nccn1-c1cccc(C2CCN(C)CC2)n1,4.105%
18,COc1cccc(-c2n[nH]cc2C(=O)NC(C)c2n[nH]c(C)n2)c1 (centres undefined),6.595%
19,CC(O)CNCc1ccccc1C(F)(F)F.Cl (centres undefined),-7.899%
20,CCS(=O)(=O)CCNC(=O)c1ccc(-c2ccc(C)cc2)cc1F,-13.74%
21,Cc1nn(C)c2c(N3CCN(C(=O)C4CCC4)CC3)ncnc12,3.567%
22,CN(CCc1cn[nH]c1)C(=O)CCc1ccc(Cl)cc1,144.4%
23,CC(=O)N1[C@H](Cn2cncn2)C[C@@H]2CN(c3ncccn3)CC[C@@H]21,-1.924%
24,O=C(c1ccncc1)N1CCC2(COc3ncccc3S(=O)(=O)N2)C1 (centres undefined),101.3%
25,CCOc1ccc(N(C)Cc2nc(C)c(C)o2)cc1,2.822%
26,Cc1ccc2nc(CN3CCC(O)(Cn4ccnc4)CC3)cc(O)c2c1,-4.196%

row,Structure (SMILES),Percent Effect
1,CCc1nccn1C1CCCN(C(=O)c2cccc3c2OCO3)C1 (centres undefined),115.7%
2,CNc1ccc(CC2CCCN(C(=O)c3cnc(C)nc3)C2)nn1 (centres undefined),2.499%
3,CN(C)[C@@H]1CN(Cc2ccc(O)cc2)C[C@H]1c1cn(C)c2ccccc12.Cl,86.16%
4,CCc1nnc(CN(C)c2nccc(CCC(F)(F)F)n2)o1,-5.519%
5,CCc1n[nH]c(C(=O)N2CCC3(CCCN(CCOC)C3=O)C2)c1C (centres undefined),116.4%
6,Cc1ccc2c(c1)N(C(=O)c1c[nH]c(C)cc1=O)CC(C)O2 (centres undefined),67.22%
7,CCN(Cc1ccncc1)Cc1cn(-c2ccccc2)nn1,-1.691%
8,Cc1nsc(NC2CC(=O)N(C(C)(C)C)C2)n1 (centres undefined),-3.11%
9,CC1CCN(CC(O)CNc2ccccn2)CC1 (centres undefined),-1.4%
10,CN(Cc1cn2c(n1)CN(Cc1ccsc1)CC2)Cc1ccco1.O=C(O)C(F)(F)F.O=C(O)C(F)(F)F,-7.727%
11,CN(CC(=O)NCc1ccccn1)CC1CCCN1c1cccnn1 (centres undefined),-6.159%
12,CC(=O)N1CCC(n2nccc2-c2cnc(N)nc2)CC1,106.3%
13,Cc1nc(N2CCCC2)nc2c1CCN(Cc1ccoc1)CC2.O=C(O)C(F)(F)F,6.139%
14,O=C(N[C@@H]1CN(CCc2ccc(F)cc2)C[C@H]1O)c1cscn1,115.2%
15,COC(=O)CCN1CCC(C(=O)c2cc(F)ccc2F)CC1,-15.76%
16,CC(C)C(=O)Nc1cc(C(C)(C)C)nn1-c1ccccn1,3.907%
17,Cc1c2nnn(CC(=O)N(C)C)c(=O)c2nn1C,15.44%
18,O=C(c1csnn1)N1CCc2ccccc21,9.308%
19,CCn1nc2c(cc1=O)CN(c1nc3ccccc3s1)CC2,17.49%
20,COCC1CC2(CCN(C(=O)c3cc(C)oc3C)CC2)CN1C(C)C.O=C(O)C(F)(F)F (centres undefined),17.98%
21,CN1CC[C@H]2CN(C(=O)c3csc(Cc4ccccc4)n3)C[C@H]21,0.1576%
22,COc1ccc(CC2(C(=O)O)CCN(c3nc(C)ncc3C)CC2)cc1,-10.05%
23,O=C(NC1CC1)N1Cc2[nH]nc(COCC3CC3)c2C1,-7.793%
24,CSCCCN1CCc2nc(N(C)C)nc(N3CCC(O)CC3)c2C1,3.21%
25,Fc1cccc(-c2nnn3c2COCC(CNCc2nccs2)C3)c1.O=C(O)C(F)(F)F (centres undefined),-16.94%
26,c1cncc(-c2ccnn2CN2CCOCC2)c1,-10.55%

row,Structure (SMILES),Percent Effect
1,O=S(=O)(c1ccc(Cl)s1)N1CCCC(c2ncc[nH]2)C1 (centres undefined),4.292%
2,Cc1ccc(OCCC(=O)NC(C)c2ccncc2)cc1 (centres undefined),-14.45%
3,c1ccc2c(c1)CN(c1ncnc3sc4c(c13)CCNC4)CCO2,-13.02%
4,Cc1nn(C)c(C)c1OCC(=O)NCC(O)c1ccccc1F (centres undefined),-4.984%
5,CC(=O)N1CCO[C@@H]2CN(S(=O)(=O)c3cccs3)CC[C@@H]2C1,114.4%
6,CC(NC(=O)NCc1cccc(Cl)c1)(C(=O)O)c1ccco1 (centres undefined),5.605%
7,O=C(CCNC(=O)c1ccoc1)NCc1ccccc1F,0.6342%
8,CCOc1cccc2c1OCC(C(=O)NC(C)Cn1cccn1)=C2 (centres undefined),-1.745%
9,CC(C)OCCN1CCC(Nc2ncc(Br)cn2)CC1,82.04%
10,COc1cccc(N2CC3(CCN(c4cc(OC)ncn4)C3)CC2=O)c1 (centres undefined),-36.15%
11,O=C(c1ccc(N2CCCC2)nn1)N1CCCc2cc(F)c(F)cc21,-2.029%
12,CCS(=O)(=O)N1CCc2ccc(NC(=O)Nc3ccccc3)cc21,185.4%
13,O=C(NCC1CCOCC1)[C@@H]1C[C@@H]2[C@@H](CCN2Cc2nccs2)O1.O=C(O)C(F)(F)F,97.65%
14,CCN(CC)c1ccc(CNS(=O)(=O)C2CCOCC2)cc1F,0.7913%
15,O=C(COc1ccccc1F)NCCC(O)c1ccco1 (centres undefined),-8.311%
16,CCc1nn(C)c(Cl)c1CN1C[C@H](NC(=O)CCO)[C@@H](C(C)C)C1,-7.141%
17,Cc1cccc2[nH]c(C3CCN(C(=O)c4cnc(O)cc4O)CC3)nc12,-25%
18,COc1ccc2c3c1CN(C(C)=O)CC3=CC(C)(C)CO2,80.53%
19,CCCn1cc(C(=O)N2CCCC(Cc3nccs3)C2)cn1 (centres undefined),95.18%
20,Cc1ccc(-c2cnc3n2CCN(C)C32CCN(CC3CC3)CC2)cc1.O=C(O)C(F)(F)F.O=C(O)C(F)(F)F.O=C(O)C(F)(F)F,0.5048%
21,CC(C)(C)c1nc(CN(Cc2cccs2)C2CCS(=O)(=O)C2)cs1 (centres undefined),26.63%
22,Cc1noc(C2CCCCN2C(=O)C2CCN(C(C)C)CC2)n1 (centres undefined),-32.36%
23,COCC1CN(Cc2ccc(F)cc2)Cc2nnn(CC3CC3)c21.O=C(O)C(F)(F)F (centres undefined),-1.939%
24,CC(=O)N1CCC(C)(c2cc[nH]n2)CC1,158.8%
25,COCCN1CCN(C(=O)c2ccncc2F)Cc2cccnc21,4.379%
26,c1cncc(OC2CCN(CCn3cc4ccccc4n3)CC2)c1,92.09%

row,Structure (SMILES),Percent Effect
1,COc1ccccc1CC(C)(C)NC(=O)CC(F)(F)F,-8.852%
2,COc1cccc(C2C3=C(COC3=O)Nc3[nH]nc(C)c32)c1O (centres undefined),0.9958%
3,CC(C1CCN(Cc2ccccc2OC(F)F)CC1)N1CCOCC1 (centres undefined),23.13%
4,Cc1cc(CN2CCN(CC(=O)NC3(C#N)CCCCC3)CC2)on1,3.175%
5,Cc1nc[nH]c1-c1nccn1CCN1CCCC1=O,101.5%
6,Cc1ccc(CN2CC(O)CN(C(=O)OCC(C)C)CC2=O)cc1 (centres undefined),102.7%
7,NC(=O)NC(=O)CCN1CCCN(c2nccs2)CC1,-3.66%
8,CC(C)NC[C@@]1(COc2ccccc2)C[C@@H](O)[C@@H](O)C1.Cl,3.998%
9,CNC(=O)C1CCN(C(=O)c2coc(COc3ccc(OC)cc3)n2)C1 (centres undefined),-10.95%
10,COc1cccc(NC(=O)N(CCO)Cc2ccsc2)c1,1.126%
11,O=C(Nc1ccccc1)N1C(CO)[C@]2(O)CC[C@H]1CC2 (some centres undefined),93.37%
12,CC(C)c1cc(NCC(O)c2ccncc2)n2nccc2n1 (centres undefined),-8.35%
13,O=C(NC[C@H]1CCCC[C@H]1O)c1cccc2[nH]c(-c3cccs3)nc12,118.3%
14,CN1CC(=O)N(c2cccnc2)Cc2c(NC3CC3)ncnc21,103.4%
15,CC(=O)N1CCC(N2CCOC[C@H]2c2nc(-c3ccc(Cl)s3)c[nH]2)CC1,-14.52%
16,CCOc1ccccc1C(CC(=O)Nc1ccc(C)cn1)NC(C)=O (centres undefined),-11.24%
17,COc1cc(C)ccc1OCc1nc(C(=O)N2CCCC2)co1,0.1288%
18,O=C(CCc1ccncc1)NCc1csc(Br)c1,90.69%
19,COc1cc(OC)cc(C2NC(=O)CN2Cc2ccc(Br)cc2)c1 (centres undefined),85.78%
20,COCc1cccc(NC(C)C(=O)N(C)Cc2cccc(F)c2)c1 (centres undefined),-0.4154%
21,CCN1CCn2c(C)cnc2C12CCN(C(=O)Cc1ccccc1)CC2.O=C(O)C(F)(F)F.O=C(O)C(F)(F)F,97.89%
22,O=C(C1CCOC1)N1CCC2(CC1)COCCN(Cc1ccncc1)C2.O=C(O)C(F)(F)F.O=C(O)C(F)(F)F (centres undefined),-2.392%
23,CCCN(C)S(=O)(=O)NC(=O)c1ccc(CC)o1,14.97%
24,COCC(=O)N1CCCC1c1nccnc1Nc1nc(C)cs1 (centres undefined),111.3%
25,CC1=C[C@@H](CN2CCOCC2)[C@H](C(C)C)C[C@H]1Cc1nnc(C)o1,-6.193%
26,CN1CCN(CCCNS(=O)(=O)Cc2ccccc2F)CC1,-19.52%
